Screening data deposited in PubChem BioAssay by several laboratories.
A selection: hits, their analogues and other compounds. The true share with any hit is near 1.4%.
PrP 5UTR inh = inhibition of PrP 5' UTR reporter expression; cell-based PrP 5' UTR mRNA reporter, plate reader; actives 0.35% (n = 340,000); AID 488862; inhibition, % (test concentration not listed); in the data active = inhibition above about 52%; note: 0 = median of the neutral control wells
SSB-PriA inh = inhibitors of Klebsiella pneumoniae PriA binding to SSB C-terminal tail. inhibition, % at 33 µM. actives 0.6% (n = 430,000). AlphaScreen SSBct-PriA binding, biotinylated peptide; in the data active = inhibition mostly above about 37%, no sharp cut-off; inactive = mostly below about 20%;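 note: plate controls were negative control peptide for no effect and reference peptide for full effect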
FadD28 FP inh = inhibitors of Mycobacterium tuberculosis FadD28 bisubstrate binding; FadD28 bisubstrate probe binding, fluorescence polarization; inhibition, % at 12.5 µM; actives 0.22% (n = 360,000); in the data active = inhibition above about 8.5%, passing the limit was not always enough
PrPC surface inh = reduces human prion protein on the cell surface; P04156; cell surface PrPC, TR-FRET read-out; inhibition, % at 13.8 µM; actives 0.43% (n = 370,000); in the data active = inhibition above about 24%; note: 0% = median of the test wells and 100% = reference compound wells
Vc quorum ag = induces V. cholerae light production without autoinducers; activation, % at 18.7 µM; actives 0.16% (n = 350,000); V. cholerae BH1578 lux reporter, luminescence, 6 h; in the data active = activation mostly above about 9.7%, no sharp cut-off
* hit, by the source's call; ! = not active in a repeat.

What do the screens show for `COc1cc(/C=C2\SC(=S)N(NC(=O)c3cccc(O)c3)C2=O)ccc1O`?
PrP 5UTR inh: -13; SSB-PriA inh: 11; FadD28 FP inh: 13*; PrPC surface inh: -6; Vc quorum ag: -6

How did O=c1c(S(=O)(=O)c2cccc(Cl)c2)cn(Cc2ccc(F)cc2)c2cc(N3CCOCC3)c(F)cc12 do in these assays?
SSB-PriA inh: -4

What do the screens show for `COc1ccc(-c2cnc(SCC(=O)Nc3ccccc3)n2-c2ccccc2C)cc1`?
SSB-PriA inh: 44*

How did CCOc1ccc(OCC(=O)Nc2cccc(S(=O)(=O)NC3=NCCC3)c2)cc1 do in these assays?
PrP 5UTR inh: 0; SSB-PriA inh: 0; FadD28 FP inh: -2; PrPC surface inh: 11; Vc quorum ag: -4

Results for CCC(=O)N1CCN(c2ccc(NC(=O)c3ccc([N+](=O)[O-])o3)cc2)CC1 ?
PrP 5UTR inh: -10; SSB-PriA inh: -2; FadD28 FP inh: -2; PrPC surface inh: 11; Vc quorum ag: -5

What do the screens show for `CCC(C)/C=C(C)/C=C/C1=CC2=C(Cl)C(=O)C(C)(OC(C)=O)C(=O)C2=CO1` (stereo unspecified)?
PrP 5UTR inh: -1; SSB-PriA inh: 45*; FadD28 FP inh: inconclusive; Vc quorum ag: 1

Results for COc1ccccc1NS(=O)(=O)c1ccc(C(=O)NCC(c2ccco2)N2CCCCC2)cc1 (stereo unspecified) ?
PrP 5UTR inh: -15; SSB-PriA inh: 2; FadD28 FP inh: -1; PrPC surface inh: -3; Vc quorum ag: -13

Results for CC[C@H](C)/C=C(C)/C=C/c1cc2c(cn1)C(=O)[C@@](C)(OC(C)=O)C(O)=C2Cl ?
FadD28 FP inh: 11*; PrPC surface inh: -5; Vc quorum ag: 0

What do the screens show for `O=C(CSc1cccc2cccnc12)c1ccc([N+](=O)[O-])cc1`?
SSB-PriA inh: 58*

What do the screens show for `O=C(O)CSc1cccc2cccnc12`?
PrP 5UTR inh: 13; SSB-PriA inh: 65*!; FadD28 FP inh: 1; PrPC surface inh: 4; Vc quorum ag: 0

What do the screens show for `COC(=O)[C@@H]1C[C@@]2(O)[C@@H](O)[C@@H](O)[C@@H](O)C[C@H]2N1Cc1cc(OC)cc(OC)c1`?
PrP 5UTR inh: -31; SSB-PriA inh: 101*; FadD28 FP inh: -1; PrPC surface inh: 12; Vc quorum ag: inactive

How did COc1ccc(C)c2sc(N(CCN(C)C)C(=O)CCOc3ccccc3)nc12 do in these assays?
SSB-PriA inh: 15

How did c1ccc(-c2nnc(SCc3nc4ccccc4[nH]3)n2Cc2ccco2)nc1 do in these assays?
PrP 5UTR inh: -37; SSB-PriA inh: 88*; FadD28 FP inh: -4; PrPC surface inh: 7; Vc quorum ag: 0

How did CC(=NNC(=O)c1ccc(Cl)c(Cl)c1)c1ccccn1 do in these assays?
SSB-PriA inh: -6

Results for NC(=O)c1ccc(-n2nnnc2SCC(=O)c2ccc(O)c(O)c2)cc1 ?
PrP 5UTR inh: 6; SSB-PriA inh: -5; FadD28 FP inh: -4; PrPC surface inh: -1; Vc quorum ag: 0

Results for COc1ccc(SCC(=O)Nc2nc3c(s2)CSc2ccccc2-3)cc1 ?
SSB-PriA inh: 5

What do the screens show for `Cc1cc(C(=O)N2CCN(c3nc4c(Cl)cccc4s3)CC2)on1`?
SSB-PriA inh: -14

What do the screens show for `O=[N+]([O-])c1cc(O)c2ncccc2c1`?
SSB-PriA inh: 84*; PrPC surface inh: -22

Results for COc1ccc(N2CCN(C(CNC(=O)c3ccc4c(c3)OCO4)c3cccnc3)CC2)cc1 (stereo unspecified) ?
PrP 5UTR inh: -17; SSB-PriA inh: 3; FadD28 FP inh: 1; PrPC surface inh: -1; Vc quorum ag: active

How did CCOC(=O)c1sc(NC(=S)NC(=O)c2ccccc2)c(C(=O)OCC)c1C do in these assays?
PrP 5UTR inh: -5; SSB-PriA inh: 82*!; FadD28 FP inh: -2; PrPC surface inh: 0; Vc quorum ag: inactive

Results for Cc1ccccc1-n1c(SCC(=O)Nc2ccc3c(c2)OCO3)nnc1-c1ccccn1 ?
PrP 5UTR inh: 0; SSB-PriA inh: 42*; FadD28 FP inh: -3; PrPC surface inh: 5; Vc quorum ag: 0

Results for O=C(O)c1ccccc1Nc1ccc([N+](=O)[O-])c2nonc12 ?
PrP 5UTR inh: 9; SSB-PriA inh: 57*!; FadD28 FP inh: 0; Vc quorum ag: -1

How did CC(=O)N=c1scc(-c2ccccc2)n1-c1cccc(O)c1 do in these assays?
PrP 5UTR inh: -6; SSB-PriA inh: -6; PrPC surface inh: 2; Vc quorum ag: 0

What do the screens show for `Cc1cc(NC(=O)C2CSCCC(=O)N2)ccc1Br` (stereo unspecified)?
SSB-PriA inh: -19

What do the screens show for `C=C1C(=O)OC2C1CCC(C)C1C=CC(=O)C12C` (stereo unspecified)?
PrP 5UTR inh: -25; SSB-PriA inh: -2; FadD28 FP inh: -1; PrPC surface inh: 0

How did Cn1ccnc1SCC(=O)Nc1ccc(SC(F)F)cc1 do in these assays?
PrP 5UTR inh: -36; SSB-PriA inh: 12; FadD28 FP inh: -3; PrPC surface inh: -2; Vc quorum ag: 0

What do the screens show for `CC1(C)OC(=O)C(=NNc2ccccc2[N+](=O)[O-])C(=O)O1`?
PrP 5UTR inh: -13; SSB-PriA inh: 6; FadD28 FP inh: -1; PrPC surface inh: -14; Vc quorum ag: -5

How did O=C(Nc1ccc(Nc2ccc(-n3cccn3)nn2)cc1)c1ccccc1C(F)(F)F do in these assays?
SSB-PriA inh: 5

Results for NNC(=O)c1nc[nH]c1C(=O)Nc1ccccn1 ?
PrP 5UTR inh: 53; SSB-PriA inh: 59*!; FadD28 FP inh: -1; PrPC surface inh: 0; Vc quorum ag: -2

How did O=C(NCCOc1ccccc1)c1cccc(Cl)c1 do in these assays?
SSB-PriA inh: -6

Results for O=[N+]([O-])c1cc(CN2CCN(c3cccc(C(F)(F)F)c3)CC2)c2cccnc2c1O ?
PrP 5UTR inh: 8; SSB-PriA inh: 90*; PrPC surface inh: -13

Results for CCn1cccc(-c2nnc(SCC(=O)NC)n2C)c1=O ?
SSB-PriA inh: -6

Results for Cc1ccc(NC(=O)C(=O)NCC2CCN(Cc3cccs3)CC2)cc1 ?
SSB-PriA inh: -31

Results for Cc1cc(C)c(Nc2cc(S(=O)(=O)O)c(N)c3c2C(=O)c2ccccc2C3=O)c(C)c1 ?
PrP 5UTR inh: -4; SSB-PriA inh: 110; FadD28 FP inh: 64*; PrPC surface inh: -51; Vc quorum ag: -3

What do the screens show for `O=C(CSc1nnc(CNC(=O)c2ccc(Cl)cc2Cl)n1-c1ccc(Cl)c(Cl)c1)Nc1nccs1`?
SSB-PriA inh: -15

Results for CN(C)CCN(C(=O)c1ccc(S(=O)(=O)N(C)c2ccccc2)cc1)c1nc2cc3c(cc2s1)OCO3 ?
PrP 5UTR inh: -17; SSB-PriA inh: 36*; FadD28 FP inh: -3; PrPC surface inh: 2; Vc quorum ag: inactive

Results for Cc1ccc(S(=O)(=O)Oc2cccc(/C=N/Nc3ccc(C(=O)O)cc3)c2)cc1 ?
PrP 5UTR inh: -7; SSB-PriA inh: inactive; FadD28 FP inh: 30*; PrPC surface inh: 9; Vc quorum ag: 0

What do the screens show for `Brc1ccc(Cn2c(-c3ccc(Br)o3)nc3ccccc32)o1`?
PrP 5UTR inh: -30; SSB-PriA inh: 57*!; FadD28 FP inh: -12; PrPC surface inh: 6; Vc quorum ag: 0

What do the screens show for `COc1cccc(NC(=O)CSc2cccc3cccnc23)c1`?
SSB-PriA inh: 21

How did O=C(O)CCSc1ccc([N+](=O)[O-])cc1[N+](=O)[O-] do in these assays?
PrP 5UTR inh: -27; SSB-PriA inh: -8; FadD28 FP inh: -1; PrPC surface inh: -44; Vc quorum ag: 0

Results for CN(C)c1cccc(C(=O)N2CCC(CSCc3ccco3)CC2)c1 ?
SSB-PriA inh: 29*

What do the screens show for `COc1cc(NC(=S)NCCc2c[nH]c3ccccc23)c(OC)cc1Cl`?
PrP 5UTR inh: -12; SSB-PriA inh: 10; FadD28 FP inh: -1; PrPC surface inh: 6; Vc quorum ag: -5
